Measured values taken from PubChem BioAssay AID434989 (The Scripps Research Institute Molecular Screening Center, 2010).
Among all 330,000 compounds or so, about 1,400 (0.42%) were called active.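 Rule for the calls: active = inhibition above its plate's threshold, mean inhibition of all tested compounds on the plate plus 3 SD (cut at about 37% in these data); inactive = the rest.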 The entries come from a sample that favours actives as a whole.

These compounds were tested against Orexin/Hypocretin receptor type 1 (Homo sapiens) (UniProt O43613) (assay: blockers of orexin-A calcium signaling via HCRTR1 – fluorescence, CHO/OX1R cells, Fluo-8 calcium, primary screen (AID 434989;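 note: 0% = orexin A challenge wells and 100% = SB-334867-A antagonist wells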)). Settings: Fluo-8 calcium fluorescence, at 5 µM, active compounds read high.
Orexin/Hypocretin receptor type 1 (Homo sapiens), sequence (O43613 whole entry, looked up): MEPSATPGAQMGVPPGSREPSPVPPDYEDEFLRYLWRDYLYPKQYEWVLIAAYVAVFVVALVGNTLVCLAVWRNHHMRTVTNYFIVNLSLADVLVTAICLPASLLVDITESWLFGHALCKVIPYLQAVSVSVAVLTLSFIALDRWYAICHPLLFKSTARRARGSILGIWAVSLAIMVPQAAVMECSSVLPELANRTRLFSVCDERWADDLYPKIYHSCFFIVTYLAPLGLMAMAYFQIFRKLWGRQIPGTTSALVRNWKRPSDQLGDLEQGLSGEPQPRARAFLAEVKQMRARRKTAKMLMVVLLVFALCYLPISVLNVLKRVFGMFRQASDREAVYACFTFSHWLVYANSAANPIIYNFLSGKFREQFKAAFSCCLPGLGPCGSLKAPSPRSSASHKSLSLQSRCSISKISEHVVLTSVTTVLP

inhibition, active:
NC(N)=N/N=C/c1ccc(OCc2ccc(Cl)cc2Cl)cc1 60%, O=C(N/N=C/c1c(Cl)[nH]c2ccccc12)c1sc2ccccc2c1Cl 92.7%, COc1cccc(/C=N/Nc2cc(C)nc(-c3ccccc3O)n2)c1O 93.8%, COC(=O)c1sc(-c2ccc(C(C)(C)C)cc2)cc1NC(=O)/C=C/C(=O)O 55.5%, CC(=O)N1CCCc2cc(S(=O)(=O)N3CCCC(C(=O)N4CCN(c5cccc(Cl)c5)CC4)C3)ccc21 (stereo unspecified) 72.6%, C=CCC1(CC=C)CCCN1C(=O)c1cc(COc2ccc(-n3cncn3)cc2)on1 34.5%, CCCCCCCC(=O)NC(Nc1ccccc1OC)C(Cl)(Cl)Cl (stereo unspecified) 51.6%, Cc1cc(-c2ccc(C)c(S(=O)(=O)NC(C)Cc3ccco3)c2)on1 (stereo unspecified) 59.1%, Cc1ccccc1OCC(=O)Nc1ccc(N2CCN(C(=O)C(C)C)CC2)c(Cl)c1 47.2%, S=c1[nH]nc(-c2cc(-c3ccccc3)n[nH]2)n1/N=C/c1c2ccccc2cc2ccccc12 44.8%, Cc1ccc(O)c(NC(=S)NC(=O)COc2ccc(Br)cc2)c1 78.4%, CCCN(CC(=O)Nc1ccccc1OC)C(=O)CCC(=O)c1ccc(F)cc1 44.7%, Cc1cc(C)cc(NC(=O)C2CCCN2S(=O)(=O)c2cccc3cccnc23)c1 (stereo unspecified) 104%, O=C(Nc1ccc2ccccc2c1)Nc1ccc2snnc2c1 41.4%

inhibition, inactive:
CC(C)COc1ccc(C(=O)NNC(=O)CCC(=O)c2cccs2)cc1 -18.4%, CCOC(=O)C1CCN(c2ncnc3c2oc2ccc(Br)cc23)CC1 -11.1%, CCOC(=O)/C=c1\s/c(=C\c2ccc(C#N)cc2)c(=O)n1CC(=O)Nc1cccc(C)c1C 1.96%, CC(=O)Nc1ccc(S(=O)(=O)NCC(=O)OCC(=O)c2ccc[nH]2)cc1 -2.13%, O=C(C[C@@H]1C/C=C\CCC(=O)OC[C@@H]2CCCN2C1=O)NCCO -14.7%, CCCSc1ccc([C@H]2N[C@@](Cc3ccccc3)(C(=O)OC)[C@H]3C(=O)N(C)C(=O)[C@@H]23)cc1 -27.9%, CC(C)n1cnc2c(NCc3ccccc3)cc(N[C@@H](CO)Cc3ccccc3)cc21 -6.91%, CC1(C)C[C@H]2C3=CCC4[C@@]5(C)CC[C@H](O)[C@](C)(CO)C5CC[C@@]4(C)[C@]3(C)C[C@@H](O)[C@@]2(CO)[C@@H](O)[C@@H]1O (stereo partly specified) -0.97%, CCOC(=O)C1=CN(Cc2ccc(Br)cc2)S(=O)(=O)N(C)C1C (stereo unspecified) -12.4%, Oc1ccc(N=Nc2nccs2)c(O)c1 -44.9%, O=C(/C=C/c1ccc2c(c1)OCCO2)c1ccc(O)cc1 -5.09%, OCCN(Cc1ccccc1)Cc1ccc(Cl)cc1 9.29%, CCC(C(=O)OCC(=O)Nc1ccc(C(=O)Nc2ccc(OC)cc2)cc1)c1ccccc1 (stereo unspecified) -0.08%, COc1ccccc1N(CCOc1ccccc1)S(=O)(=O)c1ccccc1 -0.89%, COc1cc(OC)c(C(=O)NNC(=O)c2ccccc2-n2cccc2)cc1OC -4.23%, Cc1cccn2c(=O)c(/C=C3\SC(=S)N(CC(C)C)C3=O)c(NCCCOC(C)C)nc12 -8.49%, COc1cccc(CC(=O)OCC(=O)NCc2ccc3c(c2)OCO3)c1 -9.44%, CCC(=O)c1ccc(OCC(=O)Nc2ccc3nc(C)sc3c2)cc1 -9.93%, O=C(c1cc(COc2ccc(F)c(F)c2)on1)N1CCOCC1 -5.38%, CC(C)(C)OC(=O)C[C@@H]1C/C=C\C[C@@H](CC(=O)N[C@H](CO)Cc2ccccc2)C(=O)NCCOC1=O 2.53%, CCC(=O)N1CCN(c2ccccc2NC(=O)COc2cccc(C)c2C)CC1 -25.6%, C=CCOc1cccc(C2C(C(=O)c3ccc(C)o3)=C(O)C(=O)N2CCCn2ccnc2)c1 (stereo unspecified) -1.44%, COc1ccc2[nH]c3c(c2c1)CCN1C(=O)C(CC(=O)NCc2cccc(C(F)(F)F)c2)C[C@H](C(=O)N2CCOCC2)[C@@]31C (stereo partly specified) -21.4%, O=C(Nc1cccc2cccnc12)c1cccc(Cl)c1 -10.3%, CN[C@H](C(=O)NC[C@H]1O[C@@H](n2cnc3c(N)ncnc32)[C@H](O)[C@@H]1O)[C@@H](C)OCc1ccccc1 -13.1%, CC(=O)N(O)CCCCCNC(=O)CCC(=O)N(O)CCCCCNC(=O)CCC(=O)N(O)CCCCCNC(=O)CCC(=O)O -5.54%, Cc1ccc(S(=O)(=O)Nc2ccc3c(c2)C(=O)N([C@H](C)CO)C[C@@H](C)[C@@H](CN(C)C(=O)Nc2cccc4ccccc24)O3)cc1 1.83%, Cc1c(NC(=O)C(C)OC(=O)c2ccccc2O)c(=O)n(-c2ccccc2)n1C (stereo unspecified) -6.55%, CC(NC(=O)COC(=O)Cn1cc(C(F)(F)F)ccc1=O)c1ccccc1 (stereo unspecified) -5.69%, Cc1cc(C)cc(OCC(=O)NC(C)c2ccccc2)c1 (stereo unspecified) -37.8%, COc1ccc(/C=C/C(=O)OCC(=O)NC2CCCCCC2)cc1OC -27.2%, CC(=O)C[C@H](O)CC(=O)[C@@H]1OC(=O)[C@@H](C)C/C=C\Cc2ccccc21 -24.4%, O=C(NN=C1CCC(=NNC(=O)c2cccnc2)CC1)c1cccnc1 -6.2%, Cc1noc(C)c1NC(=O)Nc1cccc2c1O[C@H](CN(C)S(=O)(=O)c1c(C)noc1C)[C@@H](C)CN([C@H](C)CO)C2=O -19.7%, CC1O[C@H](OC2C(COC3OC(CO)C(O)[C@H](O)C3O)OC(OC3CC[C@]4(C)C(CC[C@@]5(C)[C@@H]4C=C[C@]46OC[C@@]7(CCC(C)(C)C[C@H]74)C(O)C[C@@]56C)C3(C)C)C(O)C2O)C(O)C(O)C1O (stereo partly specified) -2.45%, C/C(N)=C(/C#N)C(=O)COC(=O)c1cc(-c2ccccc2)nc2ccc(Br)cc12 5.4%, Cn1c(/C(C#N)=C2/CCCCCN2)nc2ccccc21 -27.9%, COc1ccc(Nc2oc(-c3ccccc3Cl)nc2C#N)cc1 -16.2%, O=C(NC(Cc1ccccc1)C(=O)N1CCCC(C(F)(F)F)C1)c1ccccc1 (stereo unspecified) -34.6%, O=C(NC(=S)Nc1ccc(Br)cc1F)C1CCCCC1 0.61%, CCOC(=O)C1=C(C)N(C[C@@H]2CC[C@@H](Cc3ccc(-c4ccccc4)cc3)O2)C(=O)NC1c1ccc([N+](=O)[O-])cc1 (stereo partly specified) -13%, COc1cccc2sc3cc(NCC[C@@H]4CCCN4C)ccc3c(=O)c12 -2.27%, O=C(CC1SCCNC1=O)Nc1ccc(Cl)c(Cl)c1 (stereo unspecified) -14.2%, O=C(COC(=O)Cc1ccc([N+](=O)[O-])cc1)NC1CCCCCC1 -29.4%, Cc1ccc(S(=O)(=O)NCC(=O)NNC(=O)c2ccc(Br)cc2)cc1C -11.2%, O=C(COc1ccc(Cl)cc1)NC(=S)Nc1ccccc1N1CCOCC1 -46.4%, CC(C)CC1NC(=O)c2cc(Cl)ccc2-n2c1nc1ccccc1c2=O (stereo unspecified) -24.4%, Cc1ccc(S(=O)(=O)N2C[C@@H]3CCCC[C@@H]3[C@@H](C)[C@H]2c2cn(Cc3ccccc3)c3ccc(F)cc23)cc1 6.16%, COc1ccccc1NC(=O)COC(=O)CNC(=O)C1CCCCC1 -0.83%, COc1ccc(C2=Nn3c(nnc3-c3ccccc3OC)SC2)cc1OC1CCCC1 -19.5%, O=C(COC(=O)/C=C/c1ccc(Br)o1)Nc1cccc(S(=O)(=O)N2CCOCC2)c1 -6.48%, CCN([C@H](CO)C(C)C)S(=O)(=O)c1ccccc1Br 1.51%, CCN(C[C@H]1N[C@@](CC)(C(=O)OC)[C@H]2C(=O)N(Cc3ccccc3)C(=O)[C@@H]12)S(=O)(=O)c1ccccc1 -23.9%, COc1ccc(CNc2nc(NCc3ccc(OC)cc3)c3ncn(C4CCCC4)c3n2)cc1 -5.92%, CCCCNS(=O)(=O)CCNCc1ccccc1OC -14.5%, COCCn1c(C)cc(C(=O)CN2c3cccc4cccc(c34)S2(=O)=O)c1C -15.1%, COc1ccc(CNC(=O)COC(=O)c2sccc2C)cc1OC -11.2%, Cc1noc(C)c1NC(=O)Nc1ccc2c(c1)C(=O)N([C@H](C)CO)C[C@H](C)[C@@H](CN(C)C(=O)Nc1ccccc1)O2 -4.54%, Cc1cccc(OCC(=O)NC(=S)Nc2ccccc2N2CCOCC2)c1 -22.4%, O=C(COC(=O)c1ccc([N+](=O)[O-])o1)NC12CC3CC(CC(C3)C1)C2 -17.3%, CN(C)C(=O)CCc1ccc2c3c([nH]c2c1)[C@]1(CCc2ccccc2)[C@@H](C(=O)N2CCCCC2)C[C@H](CC(=O)NCCC2=CCCCC2)C(=O)N1CC3 -7.84%, CCOC(=O)N1CCN(C(=O)CSc2nc(=O)n3cccc(C)c3n2)CC1 -4.53%, C=CC[C@H](CC(=O)OC(C)(C)C)C(=O)OC[C@H]1CCCN1C(=O)[C@H](CC=C)CC(=O)N(CCO)Cc1ccccc1 -15.6%, COc1cccc(C(=O)NNC(=O)c2cccc(F)c2)c1 -14.5%, Fc1ccccc1/C=N/n1c(-c2cccnc2)n[nH]c1=S -5.34%, CC[C@]1(C(=O)OC)[C@H]2C(=O)N(Cc3ccccc3)C(=O)[C@H]2[C@H]2CN=C(SCc3ccc(C#N)cc3)N21 -5.92%, CC(C)(C)NS(=O)(=O)NC(=O)C1=C(N2CCCC2)COC1=O -2.12%
